Source: PubChem
NTR1 agonist = NTR1 (human) agonism. P30989. NTR1-U2OS beta-arrestin-GFP spot imaging, agonist mode. activation, % at 20 µM. 330,000 compounds, 0.17% hits. AID 493036;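 active = activation at or above 40% of the spot to cytoplasm intensity ratio, with at least 20 cells analyzed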
Target sequence (P30989 whole entry, looked up): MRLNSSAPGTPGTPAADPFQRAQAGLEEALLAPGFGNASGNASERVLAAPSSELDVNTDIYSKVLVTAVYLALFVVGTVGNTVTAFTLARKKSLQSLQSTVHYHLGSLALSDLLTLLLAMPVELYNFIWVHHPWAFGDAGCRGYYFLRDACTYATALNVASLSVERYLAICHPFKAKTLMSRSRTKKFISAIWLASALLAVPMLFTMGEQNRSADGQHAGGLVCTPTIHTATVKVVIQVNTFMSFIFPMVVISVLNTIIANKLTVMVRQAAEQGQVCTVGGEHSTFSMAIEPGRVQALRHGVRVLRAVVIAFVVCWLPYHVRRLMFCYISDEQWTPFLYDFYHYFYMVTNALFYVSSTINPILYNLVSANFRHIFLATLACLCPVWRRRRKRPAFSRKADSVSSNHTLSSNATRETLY
Platelet DG rel = platelet dense granule release activity. human platelet-rich plasma, SFLLRN dense granule ATP release, luminescence. inhibition, %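 (compounds screened at 7.5 µM in platelet-rich plasma)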. 300,000 compounds, 0.22% hits. AID 1663;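 active = mean replicate score, as percent of positive control, at or above 50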
HIF act = HIF pathway transcriptional activation; U2OS HRE-luciferase reporter, luminescence; normalized: DMSO 0%, desferrioxamine 100%; activation, % at 7.5 µM (by protocol); 300,000 compounds, 0.32% hits;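 active = mean activation of at least 10% of the iron chelator positive control signal, with at least half of replicates also reaching 10%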
NTR1 ag conf = confirmation of agonists of human NTR1; shares compounds with NTR1 agonist; NTR1-U2OS beta-arrestin-GFP translocation imaging; AID 504550; 480 compounds, 38% hits; activation, % at 20 µM;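 active = mean activation at 20 µM of at least 40%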
Hits are given with their value; n = inactive; u = inconclusive; x = not tested or not shown. This is a sample that favours compounds with a hit; in the whole collection about 0.63% have one here.

SMILES	NTR1 agonist	Platelet DG rel	HIF act	NTR1 ag conf
O=C(Cc1cccs1)Nc1nc(-c2ccc(F)c(F)c2)cs1	52	n	n	n
CCCn1c(=NC(=O)c2ccco2)c(C(=O)OCC)cc2c(=O)n3ccccc3nc21	n	n	n	x
C=CCn1c(=NC(=O)c2cccc(N3C(=O)CCC3=O)c2)sc2cccc(OC)c21	47	n	n	54
Cc1cc(N2CCN(C)CC2)ccc1NC(=O)c1cccc(S(=O)(=O)N2CCc3ccccc3C2)c1	42	n	n	n
Cn1c(=O)[nH]c(=O)c2c1nc(N1CCCC1)n2CCCSc1nnnn1-c1ccccc1	n	n	n	x
COc1ccc2[nH]c3c(N4CCC(O)(c5cccc(C(F)(F)F)c5)CC4)ncnc3c2c1	49	n	n	n
C[C@H](NC(=O)c1nc[nH]c1C(=O)N[C@@H](Cc1ccccc1)C(=O)OCc1ccccc1)C(=O)OCc1ccccc1	n	n	n	x
Cc1ccc(C(=O)Nc2ccc(S(=O)(=O)N3CCOCC3)cc2)cc1C	n	n	n	x
C[C@H](NC(=O)c1nc[nH]c1C(=O)N[C@@H](Cc1ccccc1)C(=O)OC(C)(C)C)C(=O)OCc1ccccc1	41	n	n	n
Cc1ccc2[nH]c3c(N4CCc5ccccc5C4)ncnc3c2c1	n	n	n	x
N#C/C(=C\c1cn[nH]c1-c1ccc(Cl)cc1)C(=O)NCc1ccccc1	43	n	n	n
COc1ccc(-n2ncc3c(N4CCN(Cc5ccccc5)CC4)ncnc32)cc1	67	n	n	56
COc1cccc(CN(C(=O)c2ccccc2Cl)C2CCS(=O)(=O)C2)c1 (stereo not given)	n	n	n	x
CC(C)N(C(=O)CSc1nc2ccccc2n1Cc1ccccc1)C(C)C	n	n	n	x
Cc1cc(-c2nnnn2-c2ccc(F)cc2)no1	n	x	x	x
CCOC(=O)c1c(-c2ccccc2)csc1NC(=O)COc1ccc2c(C)cc(=O)oc2c1	n	n	n	x
COc1cc2ccccc2cc1C(=O)N(CCN(C)C)c1nc2c(OC)ccc(OC)c2s1	42	n	n	n
O=C(NC(=S)Nc1nc2c(s1)CSc1ccccc1-2)c1ccccc1	62	n	n	n
CC1(C)Cc2nc(N)c(C(=O)NCCO)cc2CO1	n	n	n	x
O=C(CCS(=O)(=O)c1ccccc1)Nc1ccc(-c2nc3ccccc3s2)cc1	n	n	n	x
CC(C)(C)OC(=O)NCc1ccc(CNC(=O)c2[nH]cnc2C(=O)NCC(=O)OCc2ccccc2)cc1	56	n	n	n
O=S(=O)(N(Cc1ccccc1)[C@H](CO)Cc1ccccc1)N(Cc1ccccc1)[C@H](CO)Cc1ccccc1	n	x	x	x
O=[N+]([O-])c1ccc(Nc2c3ccccc3nc3ccccc23)cc1	44	n	n	n
CC(C)CNC(=O)NC(=O)COC(=O)c1cccc(NS(=O)(=O)c2ccc(F)c(F)c2)c1	n	n	n	x
CC(C)C[C@H](NC(=O)c1[nH]cnc1C(=O)N[C@@H](C)c1ccccc1)C(=O)OCc1ccccc1	42	n	n	63
SMILES	NTR1 agonist	Platelet DG rel	HIF act	NTR1 ag conf
O=C(CCS(=O)(=O)c1ccccc1)Nc1cccc(-c2nc3ccccc3s2)c1	49	n	n	n
C[C@H]1C=CC(=O)O[C@H]1c1ccccc1	41	n	n	n
CSc1ccc(/C=N/NC(=O)CN2CCN(Cc3ccccc3Cl)CC2)cc1	n	n	n	x
N#C/C(=C/c1ccc(CNS(=O)(=O)c2ccccc2)o1)C(N)=O	n	n	n	x
Cc1ccc(NC(=O)c2cccc(S(=O)(=O)N3CCc4ccccc4C3)c2)nc1	n	n	n	x
Cc1c(/C=N/NC(=O)c2ccccc2O)c2ccccn2c1C(=O)c1ccc(F)cc1	114	n	n	n
CCc1cc(C(c2ccncc2)N2CCN(C)CC2)c(NC(=O)c2ccccc2)s1 (stereo not given)	n	n	n	x
CCN(CC)c1ccc(/C=N/NC(=O)c2cccc(S(=O)(=O)Nc3ccccc3OC)c2)cc1	n	n	n	x
CCOc1ccc2[nH]c3c(N4CCc5ccccc5C4)ncnc3c2c1	50	n	n	n
C(=N\Nc1nncc2ccccc12)/c1ccccc1	n	n	n	x
Cc1c(/C=N/NC(=O)c2ccc(O)cc2)c2ccccn2c1C(=O)c1ccc(F)cc1	n	n	n	x
COc1cc2ccccc2cc1C(=O)Nc1ccc(Cc2ccncc2)cc1	n	n	n	x
CC(CN1CCCCC1)OC(=O)COc1ccc(Cl)cc1 (stereo not given)	n	u	n	x
O=C(COc1ccccc1)NNc1c2ccccc2nc2ccccc12	n	n	n	x
COc1ccc([C@H]2Oc3cc(O)cc(O)c3C(=O)C2[C@@H]2C(=O)c3c(O)cc(O)cc3O[C@@H]2c2ccc(OC)cc2)cc1 (stereo not given in full)	50	n	n	n
CCOC(=O)c1sc(NC(=O)c2cccs2)cc1C	n	n	n	x
CCCCn1c(=O)n(CC(=O)NCc2ccc(C)cc2)c(=O)c2c1nc(CO)n2CCC	n	n	n	x
O=C(NNc1c2ccccc2nc2ccccc12)c1ccccc1O	50	n	n	n
CCc1ccc(C(=O)NNC(=O)CCC2CCCCC2)cc1	n	n	n	x
Cc1cccc(NC(=O)c2nc[nH]c2C(=O)N[C@H](C)c2ccccc2)c1	48	x	x	n
CC(C(N)=O)N1C(=O)c2cccc3cccc1c23 (stereo not given)	n	n	n	x
CC(C)C[C@@H](CO)N(Cc1ccccc1)S(=O)(=O)N(Cc1ccccc1)[C@H](CO)CC(C)C	50	x	x	n
COc1ccc(CCNC(=O)CSc2n[nH]c(N)n2)cc1OC	n	n	n	x
Cc1ccc(NC(=O)c2nc[nH]c2C(=O)N[C@H](C)c2ccccc2)cc1	41	x	x	n
O=C(N[C@@H](Cc1ccccc1)C(=O)OCc1ccccc1)c1nc[nH]c1C(=O)N1CCc2ccccc2C1	48	n	n	n
SMILES	NTR1 agonist	Platelet DG rel	HIF act	NTR1 ag conf
CC(C)CCNC(=O)CSc1nc2ccsc2c(=O)n1NC(=O)c1ccccc1	n	n	n	x
Cc1c(C)c2ccc(OCC(=O)N(C)C)c(C)c2oc1=O	n	n	n	x
CC(C)C[C@H](NC(=O)c1nc[nH]c1C(=O)N1CCc2ccccc2C1)C(=O)OCc1ccccc1	n	n	n	x
O=C(NC(=S)Nc1nc2c(s1)CCCC2)c1ccc(C(=O)c2ccccc2)cc1	n	n	n	x
CC(C)C[C@@H](CO)N(Cc1ccccc1)S(=O)(=O)N(Cc1ccccc1)[C@@H](CO)CC(C)C	47	x	x	n
COC(CN(C(=O)CCl)C(C(=O)NC1CCCCC1)c1ccccc1C)OC (stereo not given)	n	n	n	x
N/C(=N\OC(=O)c1cc(Br)ccc1Cl)c1ccccn1	n	n	n	x
COc1ccc(-c2cn[nH]c2N)cc1OC	n	n	n	x
CCCS(=O)(=O)c1nc(S(=O)(=O)c2ccc(C)cc2)c(N2CCN(C)CC2)s1	n	n	n	x
CCN1CCN(c2ncnc3c2cnn3-c2ccccc2)CC1	n	n	n	x
O=C(Nc1ncccc1O)c1ccc2ccccc2c1	n	n	n	x
O=S(=O)(c1ccc(F)cc1)N1CCCC(CO)C1 (stereo not given)	n	n	n	x
CCCC1CCC(c2nc(-c3cccnc3)no2)CC1 (stereo not given)	n	n	n	x
